Test results from PubChem BioAssay (NCI).
The panel holds about 83,000 compounds, 20% with a hit somewhere; the sample as a whole holds those more often.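 Negative percent growth values reflect cell death: -40 means 40% of the cells present at the start died, and -100 means all died.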 The source made the active and inactive calls. The calls were made as follows: active = growth percent below 10; inactive = the rest.

Tested on: HL-60(TB) leukemia
Assay: NCI-60 one-dose screen, 48 h (100 = growth as untreated, 0 = no growth, -100 = all killed)
Settings: 10 µM unless noted

Row | Compound | growth
1 | C=C(C=O)[C@@H]1CC=C(C=O)CC1 | -33.2% (active)
2 | COc1ccc2oc3c(ccc[n+]3C)c(=O)c2c1 | 109% (inactive)
3 | COCCOc1cc2ncnc(N3CCN(c4ncc(S(=O)(=O)N5CCCCC5)cn4)CC3)c2cc1OCCOC | 100% (inactive)
4 | O=C1c2ccc3c4c(ccc(c24)C(=O)N1CCCCO)C(=O)N(CCCCO)C3=O | 7.09% (active)
5 | C=CCn1c(SCC(=O)Nc2ccc(C(=O)/C=C/c3ccc(Cl)cc3)cc2)nnc1-c1ccc(Br)cc1 | 76.2% (inactive)
6 | COc1c(O)cc2c(c1CC=C(C)C)OC(=O)c1c(cc(O)c(CC=C(C)C)c1O)O2 | 31% (inactive)
7 | COC(=O)c1cc(N=C2NC(=O)/C(=C/C=C/c3ccccc3)S2)ccc1O | -0.749% (active)
8 | Cc1ccc2nc(-[n+]3cc4ccccc4cc3C)ccc2c1 | 0.144% (active)
9 | CCOC(=O)c1cc2c(n1Cc1cccc(OC)c1)-c1oncc1CCC2 | 7.26% (active)
10 | Cn1c(/C(C#N)=C/c2ccc3ccccc3c2)cc2ccccc21 | -6.93% (active)
11 | Cc1ccc(Nc2nc(NCCO)c3ccccc3n2)cc1C | -10.3% (active)
12 | Cn1c2c(c3ccc(Cl)c(Cl)c31)C(C#N)C1(CCNCC1)NC2=O (stereo not given) | 4.92% (active)
13 | c1ccc(CCSc2ncnc3nc[nH]c23)cc1 | 74.7% (inactive)
14 | CCC1CCc2nc3sc(C(=O)Nc4ccccc4F)c(N)c3cc2C1 (stereo not given) | 21.5% (inactive)
15 | c1ccc(Cn2cc3c(c2-c2ccccc2)CCc2cnoc2-3)cc1 | 35.6% (inactive)
16 | COc1ccc(C2CC(c3ccc4ccccc4c3)=NN2/C=C2\SC(=S)N(NC(=O)Cc3ccccc3Nc3c(Cl)cccc3Cl)C2=O)cc1 (stereo not given) | -27.4% (active)
17 | Clc1ncnc2scc(C3COc4ccccc4O3)c12 (stereo not given) | 102% (inactive)
18 | COc1ccc(N2CCN(CC(=O)N3CCN(c4nnc(-c5ccc(Cl)cc5)c(-c5ccc(Cl)cc5)n4)CC3)CC2)cc1 | -19.9% (active)
19 | NC(=O)NC1(C(=O)O)CCCC1 | 97.1% (inactive)
20 | NC(N)=NC(N)=Nc1ccccc1-c1ccccc1 | 108% (inactive)

Row | Compound | growth
21 | N#Cc1ccccc1-c1ccc(Cn2c(-c3cscn3)nc3c(Cl)cccc32)cc1 | 85.8% (inactive)
22 | Cc1cc(C)c([I+]c2c(C)cc(C)cc2C)c(C)c1 | -64.3% (active)
23 | CCCCC1CCc2cccc3c(SCC(=O)N(C)c4ccc(Cl)cc4)cc[n+]1c23 (stereo not given) | 91.4% (inactive)
24 | Cn1ccc(=Nc2ccc(NC(=O)c3ccc(N=c4ccn(C)c5ccc([N+](=O)[O-])cc45)cc3)cc2)cc1 | 76.7% (inactive)
25 | COc1ccc(C2CC(=O)c3c(O)c(OC)c(OC)c(OC)c3O2)c(O)c1 (stereo not given) | 2.26% (active)
26 | O=C(CN1CCN(c2ccc(Cl)cc2)CC1)N1CCN(c2nnc(-c3ccc(Cl)cc3)c(-c3ccc(Cl)cc3)n2)CC1 | 41.4% (inactive)
27 | COc1cc(OC)c(C(=O)/C=C/c2cccc(C(F)(F)F)c2)c(OC)c1 | -26.6% (active)
28 | COc1cc(/C=C(/c2ccccc2)[N+](=O)[O-])c(OC)c2c1OCO2 | -23% (active)
29 | O=C1/C(=C/c2cccc([N+](=O)[O-])c2)COc2ccc(O)c(O)c21 | -19.5% (active)
30 | N/C(=N\C(N)=N\c1nc2ccccc2s1)c1cnccn1 | 0.412% (active)
31 | CN(C)c1ccc2cc(-c3ccccc3F)c(N)nc2c1 | 5.36% (active)
32 | COc1ncc(-c2ccc3nccc(-c4ccnnc4)c3c2)cc1NS(=O)(=O)c1ccc(F)cc1F | -13.8% (active)
33 | Nc1nc2ccc(CNc3ccc(C(=O)NC(CC(=O)O)C(=O)O)cc3)cc2c(=O)[nH]1 (stereo not given) | 4.48% (active)
34 | O=C(Nc1ccc(-c2ccc3c(c2)NC(=O)/C3=C\c2ccc[nH]2)cc1)NC1CC1 | 98.3% (inactive)
35 | Clc1ccc(-c2nc(-c3cccs3)no2)cc1 | 108% (inactive)
36 | O=C(/C=C/c1c[nH]c2ccccc12)c1cc2ccccc2o1 | 37.9% (inactive)
37 | COc1ccc2c(/C=C3/C(=O)NC(=S)NC3C)cc(=O)oc2c1 (stereo not given) | 90.5% (inactive)
38 | Nc1ncnc2c1ncn2C1OC(COP(=O)(O)O)C(O)C1O (stereo not given) | 102% (inactive)
39 | Cc1ccc(C(=O)c2ccccc2)c(C)c1 | 115% (inactive)
40 | O=C(O)c1cc([N+](=O)[O-])ccc1Br | 105% (inactive)
